Laboratory results as given in the supplement of paper PMC11001985.

UniProt P11021, sequence (P11021 whole entry): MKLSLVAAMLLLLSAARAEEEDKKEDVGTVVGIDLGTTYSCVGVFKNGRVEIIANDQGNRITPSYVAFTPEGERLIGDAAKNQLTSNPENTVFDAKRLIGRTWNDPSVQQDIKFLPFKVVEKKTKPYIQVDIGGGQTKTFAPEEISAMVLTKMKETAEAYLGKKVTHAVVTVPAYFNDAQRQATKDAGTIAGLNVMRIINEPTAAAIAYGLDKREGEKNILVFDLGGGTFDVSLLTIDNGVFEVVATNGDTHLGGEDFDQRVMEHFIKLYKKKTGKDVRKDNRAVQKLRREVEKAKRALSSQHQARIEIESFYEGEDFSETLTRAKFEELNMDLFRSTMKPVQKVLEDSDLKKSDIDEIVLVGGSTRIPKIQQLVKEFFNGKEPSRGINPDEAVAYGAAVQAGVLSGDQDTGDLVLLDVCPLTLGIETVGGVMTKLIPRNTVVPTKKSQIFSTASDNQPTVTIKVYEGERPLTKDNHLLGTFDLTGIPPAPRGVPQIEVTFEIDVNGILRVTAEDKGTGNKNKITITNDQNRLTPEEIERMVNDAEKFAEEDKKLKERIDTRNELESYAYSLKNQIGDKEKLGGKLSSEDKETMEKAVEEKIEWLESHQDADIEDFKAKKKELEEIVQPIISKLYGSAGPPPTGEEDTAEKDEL
UniProt P21333, sequence (P21333 whole entry): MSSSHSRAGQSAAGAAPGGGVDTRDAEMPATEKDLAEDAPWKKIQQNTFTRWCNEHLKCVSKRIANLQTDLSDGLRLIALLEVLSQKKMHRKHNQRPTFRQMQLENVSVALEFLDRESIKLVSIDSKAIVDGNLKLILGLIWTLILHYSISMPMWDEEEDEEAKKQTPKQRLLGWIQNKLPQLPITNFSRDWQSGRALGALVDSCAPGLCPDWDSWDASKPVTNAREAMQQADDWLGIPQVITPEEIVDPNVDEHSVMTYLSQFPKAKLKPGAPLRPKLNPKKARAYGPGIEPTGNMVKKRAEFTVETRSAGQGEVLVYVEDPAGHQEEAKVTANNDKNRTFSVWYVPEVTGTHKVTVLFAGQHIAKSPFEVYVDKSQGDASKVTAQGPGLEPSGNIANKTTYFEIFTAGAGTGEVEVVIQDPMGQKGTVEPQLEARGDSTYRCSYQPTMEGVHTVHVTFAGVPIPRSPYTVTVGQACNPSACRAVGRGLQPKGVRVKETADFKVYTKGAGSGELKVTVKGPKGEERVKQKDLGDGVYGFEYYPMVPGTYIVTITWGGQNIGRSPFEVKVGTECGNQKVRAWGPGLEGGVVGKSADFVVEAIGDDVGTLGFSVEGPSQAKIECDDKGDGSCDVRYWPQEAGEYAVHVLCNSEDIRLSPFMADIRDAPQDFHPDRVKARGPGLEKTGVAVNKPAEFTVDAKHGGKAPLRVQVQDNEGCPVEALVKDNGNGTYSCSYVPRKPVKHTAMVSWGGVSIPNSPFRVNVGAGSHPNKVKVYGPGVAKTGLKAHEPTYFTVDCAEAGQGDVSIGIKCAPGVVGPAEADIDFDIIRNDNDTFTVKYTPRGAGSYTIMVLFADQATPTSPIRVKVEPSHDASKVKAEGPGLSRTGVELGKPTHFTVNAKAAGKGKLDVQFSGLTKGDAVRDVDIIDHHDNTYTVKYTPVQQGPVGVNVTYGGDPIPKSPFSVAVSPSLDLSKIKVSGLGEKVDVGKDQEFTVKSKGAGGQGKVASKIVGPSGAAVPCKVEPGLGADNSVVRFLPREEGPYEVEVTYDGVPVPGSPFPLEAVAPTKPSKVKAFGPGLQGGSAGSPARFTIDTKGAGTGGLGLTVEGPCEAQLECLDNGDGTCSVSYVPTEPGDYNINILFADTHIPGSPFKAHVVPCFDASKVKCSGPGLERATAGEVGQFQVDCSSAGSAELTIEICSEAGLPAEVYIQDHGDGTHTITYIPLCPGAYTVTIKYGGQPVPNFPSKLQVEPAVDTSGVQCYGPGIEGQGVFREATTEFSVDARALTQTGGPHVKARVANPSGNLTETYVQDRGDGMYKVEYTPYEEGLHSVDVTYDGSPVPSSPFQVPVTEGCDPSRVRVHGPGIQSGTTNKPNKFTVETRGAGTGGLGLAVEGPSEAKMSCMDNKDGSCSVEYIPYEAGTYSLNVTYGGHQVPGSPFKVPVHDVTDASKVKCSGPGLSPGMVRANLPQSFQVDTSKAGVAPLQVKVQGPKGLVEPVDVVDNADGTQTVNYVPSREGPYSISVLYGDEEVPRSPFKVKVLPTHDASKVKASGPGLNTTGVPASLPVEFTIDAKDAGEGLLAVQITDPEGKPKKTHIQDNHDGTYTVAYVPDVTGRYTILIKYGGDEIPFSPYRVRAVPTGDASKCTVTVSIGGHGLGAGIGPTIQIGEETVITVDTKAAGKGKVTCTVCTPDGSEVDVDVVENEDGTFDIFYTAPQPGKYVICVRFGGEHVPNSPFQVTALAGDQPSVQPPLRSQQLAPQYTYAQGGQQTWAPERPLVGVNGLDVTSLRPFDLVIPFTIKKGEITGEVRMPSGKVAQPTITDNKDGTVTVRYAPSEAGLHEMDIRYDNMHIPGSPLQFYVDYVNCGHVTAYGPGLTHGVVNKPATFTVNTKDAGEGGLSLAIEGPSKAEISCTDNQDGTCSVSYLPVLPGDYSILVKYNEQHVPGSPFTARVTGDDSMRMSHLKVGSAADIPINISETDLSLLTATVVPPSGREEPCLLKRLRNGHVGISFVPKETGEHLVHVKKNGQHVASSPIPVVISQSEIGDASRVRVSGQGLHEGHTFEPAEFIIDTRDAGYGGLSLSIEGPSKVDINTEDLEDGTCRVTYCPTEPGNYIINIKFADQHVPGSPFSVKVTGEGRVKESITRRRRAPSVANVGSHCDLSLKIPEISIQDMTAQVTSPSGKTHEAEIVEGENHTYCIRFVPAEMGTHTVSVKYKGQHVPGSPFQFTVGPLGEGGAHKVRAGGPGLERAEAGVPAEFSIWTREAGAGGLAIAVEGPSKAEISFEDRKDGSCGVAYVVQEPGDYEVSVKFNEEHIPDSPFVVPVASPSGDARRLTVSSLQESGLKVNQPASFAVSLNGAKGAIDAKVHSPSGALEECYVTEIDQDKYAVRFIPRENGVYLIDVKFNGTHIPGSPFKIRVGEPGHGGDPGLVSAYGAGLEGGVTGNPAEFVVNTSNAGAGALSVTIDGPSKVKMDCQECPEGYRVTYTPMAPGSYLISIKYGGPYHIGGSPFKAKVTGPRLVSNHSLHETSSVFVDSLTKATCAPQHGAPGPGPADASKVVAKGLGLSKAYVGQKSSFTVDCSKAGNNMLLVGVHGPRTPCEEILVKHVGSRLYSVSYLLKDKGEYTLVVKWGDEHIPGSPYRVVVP
UniProt P30533, sequence (P30533 whole entry): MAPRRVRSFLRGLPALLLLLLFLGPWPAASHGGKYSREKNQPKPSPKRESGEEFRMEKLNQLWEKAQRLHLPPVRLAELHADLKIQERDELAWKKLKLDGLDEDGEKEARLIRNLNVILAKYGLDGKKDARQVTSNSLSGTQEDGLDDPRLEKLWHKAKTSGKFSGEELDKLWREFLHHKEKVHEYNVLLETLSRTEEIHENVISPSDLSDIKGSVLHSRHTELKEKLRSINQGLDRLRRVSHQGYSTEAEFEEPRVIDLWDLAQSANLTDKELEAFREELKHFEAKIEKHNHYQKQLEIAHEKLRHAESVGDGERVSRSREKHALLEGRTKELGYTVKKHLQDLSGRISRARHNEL
UniProt P02786, sequence (P02786 whole entry, looked up): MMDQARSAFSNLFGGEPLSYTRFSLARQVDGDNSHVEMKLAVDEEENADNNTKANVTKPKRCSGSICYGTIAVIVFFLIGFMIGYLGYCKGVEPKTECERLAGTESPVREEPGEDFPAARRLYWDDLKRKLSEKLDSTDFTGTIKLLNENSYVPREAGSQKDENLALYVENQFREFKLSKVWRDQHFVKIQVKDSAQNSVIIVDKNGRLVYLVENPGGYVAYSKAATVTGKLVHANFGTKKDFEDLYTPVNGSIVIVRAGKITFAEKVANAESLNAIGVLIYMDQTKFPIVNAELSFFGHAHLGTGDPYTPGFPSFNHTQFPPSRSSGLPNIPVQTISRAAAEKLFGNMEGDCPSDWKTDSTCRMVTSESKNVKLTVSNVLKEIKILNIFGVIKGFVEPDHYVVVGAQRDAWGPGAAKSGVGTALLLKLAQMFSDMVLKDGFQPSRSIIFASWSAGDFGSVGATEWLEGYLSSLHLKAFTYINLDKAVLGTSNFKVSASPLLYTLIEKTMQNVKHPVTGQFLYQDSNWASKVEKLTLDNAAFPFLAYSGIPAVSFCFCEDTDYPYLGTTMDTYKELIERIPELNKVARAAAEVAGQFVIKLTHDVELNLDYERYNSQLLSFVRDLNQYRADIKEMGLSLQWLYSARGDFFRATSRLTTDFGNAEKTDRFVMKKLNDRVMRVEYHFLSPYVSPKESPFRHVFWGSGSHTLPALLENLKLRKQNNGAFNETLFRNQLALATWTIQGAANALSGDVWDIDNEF
UniProt P60842, sequence (P60842 whole entry): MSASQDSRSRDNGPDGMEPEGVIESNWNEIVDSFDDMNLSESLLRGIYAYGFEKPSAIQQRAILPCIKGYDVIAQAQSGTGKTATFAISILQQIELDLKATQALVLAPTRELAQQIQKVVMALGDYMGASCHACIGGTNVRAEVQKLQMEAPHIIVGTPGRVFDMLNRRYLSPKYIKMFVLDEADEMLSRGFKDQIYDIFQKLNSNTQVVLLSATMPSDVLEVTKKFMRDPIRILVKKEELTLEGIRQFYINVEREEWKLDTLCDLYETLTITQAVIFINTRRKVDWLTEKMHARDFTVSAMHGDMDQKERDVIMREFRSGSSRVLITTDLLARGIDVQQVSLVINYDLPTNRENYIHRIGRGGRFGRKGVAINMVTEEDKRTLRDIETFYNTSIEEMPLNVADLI
UniProt P19256, sequence (P19256 whole entry): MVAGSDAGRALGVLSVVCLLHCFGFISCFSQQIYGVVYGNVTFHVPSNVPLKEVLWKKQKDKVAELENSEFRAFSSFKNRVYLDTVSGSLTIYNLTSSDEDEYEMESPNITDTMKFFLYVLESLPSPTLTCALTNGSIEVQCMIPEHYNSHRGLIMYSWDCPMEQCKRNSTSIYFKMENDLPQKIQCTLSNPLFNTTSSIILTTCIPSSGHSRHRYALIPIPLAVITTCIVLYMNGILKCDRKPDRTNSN

These targets were tested with C#CCNC(=O)CCSSCCC(=O)NCCc1ccc(C=O)c(C=O)c1 (assay: lysine labeling ratio R10:1 (500 µM / 50 µM probe), SILAC-ABPP in living cells; higher = lower intrinsic lysine reactivity toward the probe, active = 2 or less). Details: HeLa; probe concentrations 500 vs 50 µM.
How it was run: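 In PBS at room temperature, living HeLa cells grown with SILAC light or heavy labels were treated with 50 µM or 500 µM of an alkyne-tagged, disulfide-linked lysine probe, with label swaps in both directions. Analysis was by LC-MS/MS on a TIMS-TOF Pro after click to biotin-azide, neutravidin capture and DTT release. For each lysine, R is the median across forward and reverse replicates of the filtered median high-probe/low-probe MS1 peptide ratio, capped at 20.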
In the case of “ST13 (lysine site: K230) (UniProt P50502)”, the “lysine labeling ratio R10:1” value is reported as 4.87 (inactive). For “GOT2 (lysine site: K73) (UniProt P00505)”, the “lysine labeling ratio R10:1” value was 3.72 (inactive). With “LRPAP1 (lysine site: K65) (UniProt P30533)” the “lysine labeling ratio R10:1” value was 4.18 (inactive). In the case of UniProt P68366 (lysine site: K112), the “lysine labeling ratio R10:1” value is reported as 2.82 (inactive). For “FLNB (lysine site: K1584) (UniProt O75369)”, the “lysine labeling ratio R10:1” value was 3.06 (inactive). In the case of UniProt P08727 (lysine site: K398), the “lysine labeling ratio R10:1” value is reported as 2.38 (inactive). With “PAICS (lysine site: K247) (UniProt P22234)” the “lysine labeling ratio R10:1” value was 1.41 (active). “ERP29 (lysine site: K137) (UniProt P30040)” was tested, and the “lysine labeling ratio R10:1” value was 6.12 (inactive). For “CDH13 (lysine site: K161) (UniProt P55290)”, the “lysine labeling ratio R10:1” value was 6.29 (inactive). In the case of “MYH9 (lysine site: K1389) (UniProt P35579)”, the “lysine labeling ratio R10:1” value is reported as 2.38 (inactive). For “DYNC1H1 (lysine site: K4171) (UniProt Q14204)”, the “lysine labeling ratio R10:1” value was 2.12 (inactive). With “CYR61 (lysine site: K208) (UniProt O00622)” the “lysine labeling ratio R10:1” value was 2.96 (inactive). In the case of “GALNT2 (lysine site: K509) (UniProt Q10471)”, the “lysine labeling ratio R10:1” value is reported as 3.5 (inactive). For “LRPAP1 (lysine site: K323) (UniProt P30533)”, the “lysine labeling ratio R10:1” value was 2.24 (inactive). With UniProt P21589 (lysine site: K67) the “lysine labeling ratio R10:1” value was 2.8 (inactive). In the case of “RTN3 (lysine site: K998) (UniProt O95197)”, the “lysine labeling ratio R10:1” value is reported as 4.14 (inactive). For “TXNRD1 (lysine site: K405) (UniProt Q16881)”, the “lysine labeling ratio R10:1” value was 5.51 (inactive). In the case of “FLNA (lysine site: K1824) (UniProt P21333)”, the “lysine labeling ratio R10:1” value is reported as 5.16 (inactive). For “RPS5 (lysine site: K47) (UniProt P46782)”, the “lysine labeling ratio R10:1” value was 1.01 (active). In the case of “HSPA5 (lysine site: K185) (UniProt P11021)”, the “lysine labeling ratio R10:1” value is reported as 3.68 (inactive). “TPI1 (lysine site: K194) (UniProt P60174)” was tested, and the “lysine labeling ratio R10:1” value was 1.22 (active). With UniProt Q9UHN6 (lysine site: K1278) the “lysine labeling ratio R10:1” value was 1.31 (active). With “TFRC (lysine site: K665) (UniProt P02786)” the “lysine labeling ratio R10:1” value was 1.78 (active). With UniProt P60842 (lysine site: K309) the “lysine labeling ratio R10:1” value was 1.73 (active). With “H2AFX (lysine site: K37) (UniProt P16104)” the “lysine labeling ratio R10:1” value was 2.89 (inactive). “FLNA (lysine site: K837) (UniProt P21333)” was tested, and the “lysine labeling ratio R10:1” value was 4.31 (inactive). “KRT18 (lysine site: K167) (UniProt P05783)” was tested, and the “lysine labeling ratio R10:1” value was 10.7 (inactive). For UniProt Q8WXD0 (lysine site: K130), the “lysine labeling ratio R10:1” value was 1.74 (active). With “HSPA5 (lysine site: K382) (UniProt P11021)” the “lysine labeling ratio R10:1” value was 1.18 (active). For UniProt Q14574 (lysine site: K662), the “lysine labeling ratio R10:1” value was 1.83 (active). For “TFPI (lysine site: K64) (UniProt P10646)”, the “lysine labeling ratio R10:1” value was 1.41 (active). “PTK7 (lysine site: K636) (UniProt Q13308)” was tested, and the “lysine labeling ratio R10:1” value was 11 (inactive). For “SERPINH1 (lysine site: K334) (UniProt P50454)”, the “lysine labeling ratio R10:1” value was 2.28 (inactive). With “CD58 (lysine site: K62) (UniProt P19256)” the “lysine labeling ratio R10:1” value was 5.48 (inactive). With “RPL5 (lysine site: K283) (UniProt P46777)” the “lysine labeling ratio R10:1” value was 1.68 (active). For “STS (lysine site: K368) (UniProt P08842)”, the “lysine labeling ratio R10:1” value was 1.48 (active). With UniProt Q15149 (lysine site: K2099) the “lysine labeling ratio R10:1” value was 4.12 (inactive). In the case of UniProt Q68BL7 (lysine site: K168), the “lysine labeling ratio R10:1” value is reported as 1.12 (active). With “NENF (lysine site: K136) (UniProt Q9UMX5)” the “lysine labeling ratio R10:1” value was 0.955 (active). With “CYB5R3 (lysine site: K42) (UniProt P00387)” the “lysine labeling ratio R10:1” value was 3.81 (inactive).
